# Measurements from paper PMC4336329 (PLoS ONE, 2015).
# Out of some 310,000 compounds screened, about 14,000 (4.5%) showed an effect of 50% or more. Effects have a minus sign here. For the sample, strong results were picked, then their nearest neighbours and some compounds at random. Where a SMILES comes first, the peptide text is derived from it. The star is where a group is joined. Cbz = O=C(OCc1ccccc1)*
# Target: human ether-à-go-go-related gene (hERG) potassium channel (human, UniProt Q12809)
# Test: primary screen, population patch clamp on CHO cells stably expressing hERG; higher = less effect of the substance
# 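Note: peak tail current of the secondary pulse compared with the same well before compound.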
# Chain of human ether-à-go-go-related gene (hERG) potassium channel (Q12809 whole entry, looked up): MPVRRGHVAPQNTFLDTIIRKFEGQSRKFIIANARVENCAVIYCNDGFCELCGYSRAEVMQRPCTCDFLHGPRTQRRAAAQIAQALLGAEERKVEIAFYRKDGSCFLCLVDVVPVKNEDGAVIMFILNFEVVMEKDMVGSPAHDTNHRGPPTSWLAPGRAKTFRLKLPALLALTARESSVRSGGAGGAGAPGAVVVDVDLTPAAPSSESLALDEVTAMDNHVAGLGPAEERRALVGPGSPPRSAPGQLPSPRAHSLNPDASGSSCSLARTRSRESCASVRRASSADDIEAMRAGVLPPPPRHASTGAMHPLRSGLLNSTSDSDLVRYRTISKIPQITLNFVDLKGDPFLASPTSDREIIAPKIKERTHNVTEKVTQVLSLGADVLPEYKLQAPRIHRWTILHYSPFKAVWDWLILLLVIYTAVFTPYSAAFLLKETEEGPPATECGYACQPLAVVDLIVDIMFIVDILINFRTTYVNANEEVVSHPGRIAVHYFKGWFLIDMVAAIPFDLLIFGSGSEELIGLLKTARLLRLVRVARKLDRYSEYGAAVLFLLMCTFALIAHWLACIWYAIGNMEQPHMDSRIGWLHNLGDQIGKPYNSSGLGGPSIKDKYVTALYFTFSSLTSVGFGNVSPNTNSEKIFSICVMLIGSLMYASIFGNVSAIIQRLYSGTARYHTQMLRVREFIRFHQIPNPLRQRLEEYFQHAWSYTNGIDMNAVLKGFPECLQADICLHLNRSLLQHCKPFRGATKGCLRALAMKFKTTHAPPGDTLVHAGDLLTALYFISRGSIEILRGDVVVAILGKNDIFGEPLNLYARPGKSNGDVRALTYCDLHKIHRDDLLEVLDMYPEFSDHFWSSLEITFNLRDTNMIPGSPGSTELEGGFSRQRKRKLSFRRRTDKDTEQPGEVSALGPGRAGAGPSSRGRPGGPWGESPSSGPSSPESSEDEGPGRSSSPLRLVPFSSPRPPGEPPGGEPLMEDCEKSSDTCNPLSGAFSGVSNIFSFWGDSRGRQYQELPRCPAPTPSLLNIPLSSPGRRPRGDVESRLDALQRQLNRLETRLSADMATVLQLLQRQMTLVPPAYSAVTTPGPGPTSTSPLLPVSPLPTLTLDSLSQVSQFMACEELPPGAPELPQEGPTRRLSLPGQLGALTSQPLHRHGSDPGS
row,Structure (SMILES),"hERG current change (%, negative = inhibition) at 10uM [%]"
1,CCCCC1CC(/C(C)=N/NC(N)=O)OC1=O (stereo not shown),-6.35
2,CCOc1cc(/C=N/NS(=O)(=O)c2ccccc2)ccc1OS(=O)(=O)c1ccc(C)cc1,2.1
3,O=C(CSc1nc(C2CCCCC2)nc2ccccc12)N1CCCC1,-12.6
4,CC(=O)N1CCN(c2ccc(NC(=O)c3ccco3)cc2Cl)CC1,0.303
5,CCc1nc(Nc2ccncc2)c2oc3ccccc3c2n1.Cl,-58.5
6,CCn1c(SCC(=O)N2CCc3ccccc32)nnc1-c1ccncc1,-7.04
7,Br.Cc1ccccc1Cn1c(=N)n(CC(=O)c2ccco2)c2ccccc21,-65
8,CS(=O)(=O)Nc1ccc(C(=O)Nc2ccccc2C(=O)NCc2ccco2)cc1,-69.2
9,Cc1ccc(C)c(NC(=O)CN(C)C(=O)c2ccc(-n3cncn3)c([N+](=O)[O-])c2)c1,-26.7
10,COC(=O)c1oc2nc(C)cc(C)c2c1N,-4.33
11,COCCNC(=O)c1c(N)n(/N=C/c2ccc(F)cc2)c2nc3ccccc3nc12,-0.595
12,Cc1cccc(OCC(=O)NNC(=O)c2ccc([N+](=O)[O-])cc2)c1,1.5
13,O=C(CSc1nnc2ccc(-c3cccnc3)nn12)Nc1ccccc1F,-39.2
14,O=c1cc(CSc2ccc(Cl)cc2)nc(-c2ccncc2)[nH]1,1.72
15,O=S(=O)(Nc1ccccc1N1CCOCC1)c1ccc(F)c(Cl)c1,-18.6
16,COc1ccc(S(=O)(=O)n2nc(-c3cc(OC)c(OC)c(OC)c3)cc2N)cc1OC,-2.63
17,COC(=O)c1[nH]c2cc(OC)ccc2c1NC(=O)CCN1CCN(c2cccc(C)c2C)CC1,-16.4
18,Cc1ccc(C)c(S(=O)(=O)NCC(=O)Nc2ccc3c(c2)OCO3)c1,3.55
19,Cc1cc(C)cc(OCC(O)CN2CCN(C(=O)c3ccco3)CC2)c1 (stereo not shown),-43.7
20,CCC(=O)N1CCN(c2ccc(Cl)cc2NC(=O)c2ccc([N+](=O)[O-])o2)CC1,-21
21,CN(CC(=O)Nc1ccc(Cl)cc1)S(=O)(=O)c1ccc2c(c1)n(C)c(=O)c(=O)n2C,16.3
22,CCOC(=O)C1(CCOC)CCN(Cc2cccc(OCc3ccccc3)c2)CC1,-42.4

row,Structure (SMILES),"hERG current change (%, negative = inhibition) at 10uM [%]"
1,COc1cccc(N2CCN(C(=O)c3ccc(CS(=O)c4ccc(Cl)cc4)o3)CC2)c1 (stereo not shown),-42
2,O=C(c1cc(COc2ccc(F)cc2Cl)on1)N(CCO)Cc1cccs1,-31.6
3,CCc1cc2c(Nc3ccc(O)cc3)nc(C)nc2s1.Cl,8.46
4,Cc1cc(N2CCCC(C(=O)Nc3cccc4ccccc34)C2)n2ncnc2n1 (stereo not shown),-61.9
5,COc1ccc(CNC(=O)Cn2cc([N+](=O)[O-])cn2)cc1,16.1
6,COc1cccc(OC)c1C(=O)OCC(=O)NCC(C)C,24.7
7,CCn1c(C(=O)N2CCC(C(=O)NCc3ccc(OC)cc3)CC2)cc2sccc21,-41.9
8,CCOC(=O)c1c(NC(=O)COc2ccccc2)sc2c1CC(C)(C)NC2(C)C,14.3
9,COC(=O)c1sc(NC(=O)COc2cccnc2[N+](=O)[O-])c(C(=O)OC)c1C,3.81
10,Cc1cccc(N2CCN(CC(O)COc3ccccc3Cl)CC2)c1 (stereo not shown),-56
11,CC(C)Cn1c(SCC(=O)N2CCOCC2)nc2ccccc2c1=O,-5.9
12,COc1ccc(/C=N/NC(=O)CSc2ccccn2)cc1OC,2.42
13,CC(C)/C=C/CN1CCCC(N2CCN(c3cccc(Cl)c3)CC2)C1 (stereo not shown),-50.7
14,CCN(CC)S(=O)(=O)c1cccc(NC(=O)c2ccc(Br)cc2)c1,4.07
15,CCn1c(SCC(=O)N2CCCC2)nc2ccccc2c1=O,-23
16,O=C(O)CCC(NC(=O)C1CCCN1C(=O)OCc1ccccc1)C(=O)O (stereo not drawn) (Cbz-Pro-Glu-OH; configuration not given here),14
17,CC(C)NS(=O)(=O)c1ccc(NC(=O)C(C)OC(=O)CCC2CCCC2)cc1 (stereo not shown),7.06
18,O=c1cc(CN2CCN(Cc3ccccc3)CC2)c2cc3c(cc2o1)CCC3,-51
19,Cc1ccc(C(=O)Nc2ccccc2N2CCCC2)cc1S(=O)(=O)N1CCOCC1,-51.2
20,CC(C)CCn1c(=O)c2ccccc2n2c(=S)[nH]nc12,18.2
21,CC(C)=C1C2CCC1C1C(=O)N(c3nccs3)C(=O)C21 (stereo not shown),33
